# Nrf2 activator: Nrf2 pathway activation. AREc32 ARE-luciferase reporter (MCF7-derived line), luminescence, 24 h. Potency, µM (titrated, usually from 46.1 µM), actives largely listed as activators. actives 0.31% (n = 410,000). AID 624171; note: nearly all actives have a fitted effect of over 65% in size
#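 For detection, Steady-Glo was added and plates sat 30 min at RT; before that, AREc32_Fluc cells grown overnight in OPTI-MEM/5% FBS had been treated with 23 nL compound for 24 hr at 37 deg C.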
# A549 tox: counter-screen for Nrf2 inhibitors: cytotoxicity in A549 cells | A549 ARE-Fluc cells, CellTiter-Fluor viability, 18-24 h | actives 0.16% (n = 390,000) | Potency, µM (highest dose often 46 µM), actives largely listed as inhibitors
#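 A549 ARE_Fluc cells in 5% FBS OPTI-MEM were exposed to compounds in concentration-response for 18-24 h at 37 deg C. Viability was read by CellTiter-Fluor fluorescence (Ex 405/Em 525) after 30 min, before the luciferase read.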
# ATXN2 expr inh: reduces ATXN2 reporter expression in HEK-293 cells; HEK-293 ATXN2-luciferase reporter, luminescence, 24 h; AID 1745845; actives 0.72% (n = 360,000); Potency, µM (doses to about 57 µM), usual class: inhibitors; note: nearly all actives have a fitted effect of over 55% in size
#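 ATXN2-luciferase reporter cells (luciferase flanked by upstream and downstream ATXN2 gene portions) were treated 24 h at 37 °C with compounds at up to 57 uM. SteadyGlo luminescence gave expression; GF-AFC fluorescence gave viability.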
# Nrf2 block: Nrf2 pathway inhibition; A549 ARE-Fluc reporter, luciferase luminescence, 18-24 h; actives 2.1% (n = 360,000); Potency, µM (doses to about 46 µM), usual class: inhibitors; AID 504444; note: nearly all actives have a fitted effect of over 60% in size
#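 A549 ARE_Fluc cells, 5000/well, 5% FBS OPTI-MEM; compounds in dose-response, 18-24 h at 37 °C/5% CO2; CellTiter-Fluor viability read (Ex 405/Em 525), then BugLite luciferase luminescence = Nrf2 activity.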
# ATXN viability: viability counter-screen for ATXN expression inhibitors | S2 cells (HEK-293 line with an ATXN2-luciferase reporter) viability, CellTiter-Fluor protease fluorescence, 24 h | Potency, µM (top dose mostly 56.7 µM), actives largely listed as cytotoxic | actives 0.49% (n = 400,000) | AID 651635; note: nearly all actives have a fitted effect of over 40% in size
# Numbers stand for hits; - = inactive; ? = inconclusive; . = no result shown; ! = not active in a repeat; [ ] = another dose, or the depositor's remark. This is a sample that favours compounds with a hit; in the whole collection about 2.9% have one here. Calls come from the whole dose curve; as a rule, active = well fitted curve in the direction sought with a large enough effect; inconclusive = small, poorly fitted or top-dose-only effect, or another doubt; inactive = no such curve, though single readings can be large; an effect the other way counts as inactive or inconclusive.
SMILES,Nrf2 activator,A549 tox,ATXN2 expr inh,Nrf2 block,ATXN viability
CCCN(CCC)S(=O)(=O)c1ccc(N2CCCC2=O)c([N+](=O)[O-])c1,-,-,-,-,?
COc1ccc(C(CCN2CCCCC2)c2c(OC)cc(OC)c3c(-c4ccccc4)cc(=O)oc23)cc1 (stereo not drawn),-,-,?,-,22µM
O=C(COc1ccccc1Cl)Nc1ccc(CN2CCOCC2)cc1,-,-,-,23µM,-
Cc1ccc(NS(=O)(=O)c2cc(C(=O)OCC(=O)NCC3CCCO3)ccc2C)cc1 (stereo not drawn),-,-,-,-,-
Cc1ccc(C(=O)N2CCN(c3ccccc3)CC2)cc1S(=O)(=O)N1CCCC1,-,-,-,21µM,-
COc1cc(NC(=O)COc2ccccc2[N+](=O)[O-])ccc1NC(=O)c1ccco1,-,-,-,-,-
Cc1ccc(-c2csc(=Nc3cccnc3)n2CCCn2ccnc2)cc1C,-,-,-,18µM,?
O=C1N/C(=N\N=C\c2ccccn2)SC1Cc1cccc(SC(F)F)c1 (stereo not drawn),-,-,18µM,16µM,?
CC(/C=N/NC(=O)c1cc(-c2ccncc2)nc2ccccc12)=C\c1ccco1,?,18µM,-,-,-
COc1ccc(NC(=O)c2ccc(-c3nc(CSc4ccccc4)c(C)o3)cc2)cc1OC,-,-,-,?,-
Cc1cc(C)cc(NC(=O)Nc2ccc3ccccc3n2)c1,-,-,-,-,-
O=C(Nc1ccccn1)c1ccc(Cl)c(S(=O)(=O)N2CCc3ccccc32)c1,-,-,-,21µM,-
CCOC(=O)C1=C(O)C(=O)N(Cc2ccc(C(C)(C)C)cc2)CC1,-,-,-,?,-
Cc1ccc(NC(=O)C2CCN(S(=O)(=O)c3ccc(F)cc3)CC2)cc1,-,-,-,-,?
Cc1cc(-c2ccc(S(=O)(=O)Nc3ccc(Br)c(C)c3)s2)on1,-,-,.,-,.
COc1ccc(N(C)C(=O)c2onc3c2CCCC3)cc1,-,-,-,-,-
COCCn1c(C)cc(C(=O)Cn2nc(C(=O)O)c3ccccc3c2=O)c1C,-,-,.,?,-
Cc1ccc(/C=N/NC(=O)c2cc(-c3ccncc3)nc3ccccc23)o1,-,-,-,?,-
CC(C)C[C@H]1CN(CCCC[C@H]2CNC(=O)C(=O)N2CCc2ccc(O)cc2)C(=O)C(=O)N1CCC1CCCCC1,-,.,-,.,-
Cc1c(C(=O)Nc2ccc(OC(F)(F)F)cc2)sc2nc3n(c(=O)c12)CCC3,-,-,-,10µM,-
Nc1nc2ccc(NC(=O)c3ccco3)cc2s1,-,-,-,-,-
CCN1C(=O)[C@@H]2[C@@H](c3ccc(-c4ccccc4)cc3)N3CCC[C@@]3(C(=O)OC)[C@@H]2C1=O,-,-,-,-,-
COc1cccc(/C=N/Nc2ncnc3scc(-c4ccccc4)c23)c1O,-,-,1.12µM,?,-
COc1cccc(NC(=O)c2oc3ccccc3c2NC(=O)c2cc3ccccc3o2)c1,-,-,-,-,-
CCn1c(SCc2nc(-c3ccccc3)no2)nnc1-c1cccs1,-,.,-,?,-
SMILES,Nrf2 activator,A549 tox,ATXN2 expr inh,Nrf2 block,ATXN viability
COc1ccc(S(=O)(=O)Nc2cc3c(cc2NCc2ccccc2)n(C)c(=O)n3C)cc1,11.2µM,-,-,-,-
COc1cccc(-n2nnc3c(=O)n(Cc4ccc(F)cc4)cnc32)c1,-,-[1.84 µM],-,-,-
CNc1nc(NC)c2cn[nH]c2n1,-,-,-,-,-
COc1ccc(-c2oc(NC(=O)CCl)c(C#N)c2-c2ccc(OC)cc2)cc1,?,-,18µM,-,.
Cc1ccc(NC(=O)c2ccc(-c3nn(C)c(=O)c4ccccc34)cc2)cc1,-,-,?,?,?
Oc1ccc(CNc2ccccc2F)c2cccnc12,-,-,18µM!,?,11µM!
O=C(Nc1ccc(F)cc1)c1ccc(CN2CCc3ccccc3C2)cc1,-,-,.,5.8µM,-
CCc1ccc(OCc2nc(-c3ccc(-n4cccc4)cc3)no2)cc1,-,-,-,?,-
Cc1ccc(COC(=O)c2cc(S(=O)(=O)N3CCOCC3)ccc2C)cc1,-,-,?,16.4µM,-
CC(/C=N/NC(=O)c1cccs1)=C\c1ccco1,14µM,-,-[11.3 µM],?,-
Cc1cc2nc(-c3ccc(SCC(=O)N4CCc5ccccc54)nc3)[nH]c2cc1C,-,-,?,?,18µM
CNC(=S)Nc1cc(OC)c(NC(=O)c2ccco2)cc1OC,-,-,-,-,-
COC(=O)C(=C/C(C)=C/c1cccs1)C(=O)OC,14µM,-,-,-,?
COC(=O)C(C)N(C(=O)c1cccc2ccccc12)c1c(C)cccc1C (stereo not drawn),-,-,-,18µM,-
O=C(NNC(=O)c1nn(-c2ccc(F)cc2)ccc1=O)Nc1cccc(Cl)c1,-,-,-,-,-
C1=C(c2ccccc2)Nc2ncnn2C1c1ccccc1 (stereo not drawn),7.1µM,-,-,-,.
CC1(C)CC(=O)C2=C(C1)NC(Nc1nc3ccccc3o1)=NC2c1cccc(O)c1 (stereo not drawn),.,?,.,21µM,.
Cc1ccc(CNC(=O)CN(c2ccc(C)cc2)S(=O)(=O)c2c(C)n[nH]c2C)cc1,-,-,-,-,-
COCCc1nn2c(=O)cc(COC(=O)c3ccc(OC)c(OC)c3)nc2s1,-,-,-,?,-
Cc1ccc(OCc2cc(C(=O)N3CCC(Oc4cccnc4)CC3)no2)cc1C,-,-,.,-,-
Cc1cc(C)cc(-n2c3ccc(NC(=O)Cc4cccc5ccccc45)cc3c(=O)n2C)c1,-,.,-,.,0.562µM
Cn1c(=O)n(Cc2ccccc2)c(=O)c2c1nc1n2CCCN1CCc1ccccc1,-,-,-,29µM,-
COC(=O)c1c(C(=O)OC)c(-c2ccc(C)cc2)n2c1CCC2,-,-,-,.,-
CCn1c2ccccc2c2nnc(SCC(=O)OCN3C(=O)c4ccccc4C3=O)nc21,-,-,-,-,-
COc1ccc(C(C)=O)cc1CSc1nnc(Nc2ccccc2)s1,-,-,?,23µM,-
CCCC(=O)NC(c1ccc(Cl)cc1Cl)c1ccc2cccnc2c1O (stereo not drawn),-,-,?,23µM,-
CC[N+](C)(CC)CCC(c1ccccc1)C1CCCCC1 (stereo not drawn),-[9.22 µM],-,-,-,-
COc1ccccc1-c1nnc(NC(=O)c2ccc(S(=O)(=O)N3CCOCC3)cc2)o1,-,-,?,?,-
